TTR transcr act: activators of transthyretin transcription; activation, % at 16.7 µM; actives 1.3% (n = 92,000); SH-SY5Y TTR promoter Gaussia luciferase, luminescence; 100% = recombinant luciferase protein wells; AID 1117267;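 active = activation above the mean of all tested compounds plus 3 SD, cut at about 9.5% in these data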;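 note: cells exposed to compounds for one day before reading; 0% = median of all test compound wells on the plate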
TTR inh HuH7: counter-screen for TTR activators: TTR transcription inhibitors in HuH7 cells | shares compounds with TTR transcr act | HuH7 TTR promoter-Gaussia luciferase reporter, luminescence | inhibition, % at 16.7 µM | actives 4% (n = 1,100);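 active = average inhibition above the solvent-only control wells' mean plus 3 SD, cut at about 15% in these data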;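 note: 0% = cells with DMSO only and 100% = cells with inhibitor control FD; inhibitors lower well luminescence so higher value means more inhibition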
TTR act confirm: confirmation of human transthyretin transcription activators; shares compounds with TTR transcr act; SHSY5Y TTR promoter Gaussia luciferase, luminescence; 100% = purified Lucia enzyme wells, no cells; activation, % at 16.7 µM; 1,100 tested, under 10 active; AID 1117280;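 active = mean activation above a set limit taken from the earlier primary screen, cut at about 11% in these data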;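 note: 0% = DMSO-treated cells and 100% = recombinant Lucia luciferase without cells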
Starred values were filed as active, the others as inactive. Many of the other results were omitted from the sample, so hits are more common in it than they were.

SMILES	TTR transcr act	others
O=C(O)CNS(=O)(=O)c1cccc(Cl)c1	15*	TTR inh HuH7=-11;TTR act confirm=4
CSCCC(NC(=O)COc1ccccc1)C(=O)N1CC(C)CC(C)C1 (centres undefined)	0
COc1ccccc1N(C(=O)c1ccco1)C(C(=O)NC1CCCC1)c1ccncc1 (centres undefined)	0
C=CCn1c(C)cc(C(=O)CSc2nc(N)cc(N)n2)c1C	2
CCCC(=O)Nc1ccc2oc(=O)ccc2c1	1
CCOc1ccc(CCNC(=O)c2cc3ccsc3n2C)cc1OCC	-1
C[C@H]1C=C(C(=O)NCc2nc3ccccc3[nH]2)O[C@@H](OCCCCO)C1	9
CN1C2=N[C@@H](c3ccc4c(c3)OCO4)CC(=O)N2/C(=C\c2ccccc2)[C@@H]1c1ccccc1	0
C[C@H]1CCC(=O)N([C@H](COc2ccccc2)Cc2ccccc2)CC1	14*	TTR inh HuH7=-5;TTR act confirm=0
CCn1nc(Cc2cccc3ccccc23)c(C#N)c1N	-1
CN(C)S(=O)(=O)c1cccc(NC(=O)CSc2nncn2C)c1	12*	TTR inh HuH7=-6;TTR act confirm=5
Cc1ccc2nc(SCC(=O)Nc3ccc(C)c(Cl)c3)nc(=O)n2c1	1
O=C(CSCc1c(F)cccc1F)Nc1ccccc1	5
CSc1ccccc1NC(=O)CN(C)CC(=O)Nc1ccc(Cl)cc1F	-1
CC(C)C[C@H]1CNC(=S)N1C[C@H]1CCCN1C[C@H](CC(C)C)N1C[C@H](Cc2ccc(O)cc2)N(CC2CCCCCC2)C1=S	25*	TTR inh HuH7=9;TTR act confirm=-1
COC(=O)C1=C(C)NC(=O)/C1=C\c1cc(C)n(-c2ccccc2F)c1C	1
O=C(O)c1cc(N2CCCC2)ccn1	6
O=C1CC(c2ccc3ccccc3c2)N=C2N(Cc3ccc4c(c3)OCO4)C/C(=C/c3ccccc3)N12 (centres undefined)	-1
COC(=O)[C@]12C[C@H](CC(=O)NCC34CC5CC(CC(C5)C3)C4)C(=O)N(CCC3=CCCCC3)C1=C[C@H](C1CCCC1)O[C@@H]2C	1
c1nc(NCC2CCCCO2)c2cc(-c3ccc4c(c3)OCO4)ccc2n1 (centres undefined)	-1
CN1C2=N[C@H](c3cccc(C(F)(F)F)c3)CC(=O)N2/C(=C\c2ccccc2)[C@H]1c1ccccc1	4
COc1ccc(Cc2nnc(-c3ccccc3)o2)cc1	-1
C=CCNC(=S)Nc1sc2c(c1C(=O)OCC)CC(C)(CC)OC2 (centres undefined)	0
C=CCNC(=O)CSc1nnc(C(CC)N(C)C)n1C1CCCCC1 (centres undefined)	2
O=C1N(CC[C@@H](O)c2ccccc2)CCC12CCC(c1ccccc1)CC2 (some centres undefined)	0
SMILES	TTR transcr act	others
COc1ccc(OCCNS(=O)(=O)c2ccccc2)cc1	2
O=C(CSc1nnc(NC(=O)C2CC2)s1)Nc1ccccc1C(F)(F)F	0
CCC(CC)c1nnc(NC(=O)CCN2C(=O)c3ccccc3C2=O)s1	15*	TTR inh HuH7=-18;TTR act confirm=0
O=C(Nc1ccc(C(F)(F)F)cc1)OC1CC2CC1[C@H]1CCCCN1C2 (some centres undefined)	1
Cn1c(NC(=O)c2ccc(C(C)(C)C)cc2)cc(=O)n(C)c1=O	0
O=C(Nc1ccc2ncccc2c1)c1ccccc1	1
Cn1c(SCCN2CCCCC2)nnc1-c1ccccc1Br	14*	TTR inh HuH7=-7;TTR act confirm=0
CCCCCCCCN1C(=O)[C@H](CC(=O)NCCc2ccccc2OC)C[C@@]2(C(=O)OCC)CCCC=C12	-2
Cc1nc(-c2ccc(Cl)cc2)sc1C(=O)NNC(=O)C(C)C	3
COc1ccc(-c2[nH]c(-c3ccc(C)cc3)nc2SCC(=O)Nc2nccs2)cc1	10*	TTR inh HuH7=-12;TTR act confirm=-1
CCCCCCCCN1C(=O)[C@@H](CC(=O)NCc2cccc(C(F)(F)F)c2)C[C@@]2(C(=O)OC)C1=C[C@H](C(C)C)O[C@@H]2C1CC1	-1
CCOC(=O)C1=C(COC(=O)/C=C/c2cccc(F)c2)NC(=O)NC1C (centres undefined)	3
CCN(CC)CCCNC(=S)N1CCC(c2nc3ccccc3[nH]2)CC1	2
CC(C)c1cccc(O)c(=O)c1	10*	TTR inh HuH7=-7;TTR act confirm=-1
COC(=O)[C@]12CCCCC=C1N(Cc1ccc(OC)cc1)C(=O)[C@@H]2CC(=O)N1CCSCC1	-1
COC(=O)c1c(SCC(=O)Nc2ccc(C)c(C)c2)nc(=O)[nH]c1C	0
Cc1ccc(Cl)c(NC(=O)CSc2cccc[n+]2[O-])c1Cl	14*	TTR inh HuH7=-9;TTR act confirm=0
CCCn1c(SCC(=O)N2CCCc3ccccc32)nnc1-c1ccccn1	0
C[C@@H]1CN([C@H](C)CO)C(=O)CCCn2cc(nn2)CO[C@H]1CN(C)S(=O)(=O)c1ccccc1	0
CCC(C)(C)NC(=O)C(c1ccccc1F)N(Cc1ccco1)C(=O)Cn1nnc2ccccc21 (centres undefined)	6
CS(=O)(=O)c1ccc(-c2sc3cc4c(cc3c2C(=O)NN2CCOCC2)OCO4)cc1	-4
COc1ccc(-c2cn(-c3ccc(Cl)cc3)c3[n+]2CCCCC3)cc1	12*	TTR inh HuH7=0;TTR act confirm=1
CNc1nc(N)c([N+](=O)[O-])c(Nc2ccccc2)n1	1
CC(CCl)n1c(=O)c2ccccc2n1C(=O)c1ccccc1 (centres undefined)	2
